Measurements as given in PubChem BioAssay (NCATS).
Records with an inconclusive call do not appear. A structure can be active in one record and inactive in another. Calls of active or inactive are those of the source. Calls follow the shape of the dose curve; as a rule, active = well fitted curve in the direction sought with a large enough effect; inconclusive = small, poorly fitted or top-dose-only effect, or another doubt; inactive = no such curve, though single readings can be large; an effect the other way counts as inactive or inconclusive.

How the values were obtained:
[1] = test system: KB-3-1; assay: Cytotoxic Profiling of Annotated Libraries Using Quantitative High-Throughput Screening (AID 1296008); conditions: Five cell lines viability, CellTiter-Glo ATP luminescence, 48-72 h; max response: stronger effect = lower value; also: nearly all actives have a fitted effect of over 60% in size
Method in brief: (§1)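 Cells exposed to compounds for 48 or 72 hr at 37 degrees Celsius. Viability read as ATP-coupled luminescence with CellTiter-Glo after 10 min at room temperature.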

[2] = test system: NIH3T3; assay: as above; conditions: Five cell lines viability, CellTiter-Glo ATP luminescence, 48-72 h; max response: stronger effect = lower value
Method in brief: as §1

[3] = test system: MCC-13; assay: qHTS assay to identify novel small-molecules to repurpose for Merkel cell carcinoma treatment (AID 1296009); conditions: MCC and control cell lines, CellTiter-Glo viability, 72 h; series mostly up to 46 µM; also: nearly all actives have a fitted effect of over 60% in size
Method in brief: (§2)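 Cells were incubated with compound for 72 hr at 37 degree celsius before CellTiter-Glo addition. Luminescence was normalized with no-cell wells as full cytotoxicity and DMSO as baseline.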

[4] = test system: MCC-26; assay: as above; conditions: MCC and control cell lines, CellTiter-Glo viability, 72 h; series mostly up to 46 µM
Method in brief: as §2

[5] = test system: MKL-1; assay: as above; conditions: MCC and control cell lines, CellTiter-Glo viability, 72 h; series mostly up to 46 µM
Method in brief: as §2

[6] = test system: MKL-2; assay: as above; conditions: MCC and control cell lines, CellTiter-Glo viability, 72 h; series mostly up to 46 µM
Method in brief: as §2

[7] = test system: UISO; assay: as above; conditions: MCC and control cell lines, CellTiter-Glo viability, 72 h; series mostly up to 46 µM
Method in brief: as §2

[8] = test system: WaGa; assay: as above; conditions: MCC and control cell lines, CellTiter-Glo viability, 72 h; series mostly up to 46 µM
Method in brief: as §2

[9] = test system: C33A; assay: Primary qHTS to identify gynecologic anti-cancer compounds using libraries of approved drugs and bioactive compounds (AID 1345084); conditions: Gynecologic cancer cell panel viability, ATPlite luminescence, 48 h; series mostly up to 57.5 µM; also: nearly all actives have a fitted effect of over 55% in size
Method in brief: (§3)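 Cells, 1,000 per well, plated 16 h, then exposed 48 h at 37 C to compounds. Viability by ATPlite luminescence after 15 min at room temperature.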

[10] = test system: CAOV3; assay: as above; conditions: Gynecologic cancer cell panel viability, ATPlite luminescence, 48 h; series mostly up to 57.5 µM
Method in brief: as §3

[11] = test system: CASKI; assay: as above; conditions: Gynecologic cancer cell panel viability, ATPlite luminescence, 48 h; series mostly up to 57.5 µM
Method in brief: as §3

[12] = test system: Es-2; assay: as above; conditions: Gynecologic cancer cell panel viability, ATPlite luminescence, 48 h; series mostly up to 57.5 µM
Method in brief: as §3

[13] = test system: HeLa; assay: as above; conditions: Gynecologic cancer cell panel viability, ATPlite luminescence, 48 h; series mostly up to 57.5 µM
Method in brief: as §3

[14] = test system: Hek293T; assay: as above; conditions: Gynecologic cancer cell panel viability, ATPlite luminescence, 48 h, control line for the selectivity index; series mostly up to 57.5 µM
Method in brief: as §3

[15] = test system: JEG-3; assay: as above; conditions: Gynecologic cancer cell panel viability, ATPlite luminescence, 48 h; series mostly up to 57.5 µM
Method in brief: as §3

[16] = test system: OV90; assay: as above; conditions: Gynecologic cancer cell panel viability, ATPlite luminescence, 48 h; series mostly up to 57.5 µM
Method in brief: as §3

[17] = test system: HACAT; assay: qHTS assay to identify novel small-molecules to repurpose for Merkel cell carcinoma treatment (AID 1296009); conditions: MCC and control cell lines, CellTiter-Glo viability, 72 h; at 44.8 µM (top of the series) unless noted; also: nearly all actives have a fitted effect of over 60% in size
Method in brief: as §2

[18] = test system: HEK293T; assay: as above; conditions: MCC and control cell lines, CellTiter-Glo viability, 72 h; at 44.8 µM (top of the series) unless noted
Method in brief: as §2

[19] = test system: NIH3T3; assay: as above; conditions: MCC and control cell lines, CellTiter-Glo viability, 72 h; at 44.8 µM (top of the series) unless noted
Method in brief: as §2
% is scaled to controls: 0 for no effect and ±100 for the full control effect; potency is read from the fitted curve at half-maximal effect.

NC(CO)(CO)CO
inactive: max response [1] 3.6% | max response [2] -20% | Potency [3] | Potency [4] | Potency [5] | Potency [6] | Potency [7] | Potency [8] | Potency [9] | Potency [10] | Potency [11] | Potency [12] | Potency [13] | Potency [14] | Potency [15] | Potency [16]

COc1cc2c(cc1OC)C(=O)C(CC1CCN(Cc3ccccc3)CC1)C2 (configuration not stated)
inactive: max response [1] 1.75% | max response [2] -17.7% | Potency [3] | Potency [4] | Potency [5] | Potency [7] | Potency [9] | Potency [11] | Potency [12] | Potency [13] | Potency [14] | Potency [15]

Cc1cccc(C)c1NC(=O)CN1CCN(CCCC(c2ccc(F)cc2)c2ccc(F)cc2)CC1
inactive: max response [1] -1.23% | Potency [3] | Potency [4] | Potency [5] | Potency [7] | Potency [8] | Potency [11] | Potency [12] | Potency [14] | Potency [15]

N[C@@H](Cc1cnc[nH]1)C(=O)O
inactive: max response [1] 2.19%

CCC(NC(C)C)C(O)c1ccc(O)c(O)c1 (configuration not stated)
inactive: max response [1] -9.53%

CN(C)/N=N/c1nc[nH]c1C(N)=O
inactive: max response [1] -8.2% | Potency [3] | Potency [4] | Potency [5] | Potency [10] | Potency [15]

CCCCCCC[N+](CC)(CC)CCCCc1ccc(Cl)cc1
active: Potency [5] 0.596 µM | Potency [6] 0.237 µM | Potency [7] 4.73 µM | Potency [8] 0.668 µM | Potency [10] 11.2 µM | Potency [11] 10 µM | Potency [16] 10 µM
inactive: max response [1] -16.1% | Potency [3] | Potency [4]

C[N+]1(CCCCC[N+]2(C)CCCC2)CCCC1
inactive: max response [1] 15%

NC(=NCCCCCCN=C(N)/N=C(\N)Nc1ccc(Cl)cc1)/N=C(\N)Nc1ccc(Cl)cc1
active: Potency [1] 8.2 µM | Potency [3] 26.6 µM | Potency [5] 6.68 µM | Potency [6] 2.99 µM | Potency [7] 9.44 µM | Potency [8] 8.41 µM
inactive: Potency [11] | Potency [12] | Potency [15]

CC(C)(C)CC(C)(C)c1ccc(OCCOCC[N+](C)(C)Cc2ccccc2)cc1
active: Potency [1] 20.6 µM | Potency [5] 1.06 µM | Potency [6] 0.944 µM | Potency [7] 8.41 µM | Potency [8] 1.5 µM | Potency [11] 10 µM
inactive: max response [2] -27.5% | Potency [3] | Potency [12] | Potency [13] | Potency [14] | Potency [15]
25.1 µM (active) and inactive: Potency [10]

CC(C)=CCC1C(=O)N(c2ccccc2)N(c2ccccc2)C1=O
inactive: max response [1] -9.06% | max response [2] -29% | Potency [3] | Potency [4] | Potency [9] | Potency [11] | Potency [12] | Potency [13] | Potency [14] | Potency [15] | Potency [16]
active: Potency [6] 13.3 µM

CC(=O)OCC(=O)[C@@]1(OC(C)=O)[C@@H](C)C[C@H]2[C@@H]3C[C@H](F)C4=CC(=O)C=C[C@]4(C)[C@@]3(F)[C@@H](O)C[C@@]21C
inactive: max response [1] 6.89% | max response [2] -5% | Potency [3] | Potency [4] | Potency [5] | Potency [6] | Potency [7] | Potency [8] | Potency [9] | Potency [10] | Potency [11] | Potency [12] | Potency [13] | Potency [14] | Potency [15] | Potency [16]

CC(C)COC(=O)OCN1C(=O)CN(CCN2CC(=O)N(COC(=O)OCC(C)C)C(=O)C2)CC1=O
inactive: max response [1] 6.86%

CC1(C)CCC(NC(=O)[C@@H](N)CCC(=O)O)CC1
inactive: max response [1] 5%

C[C@]12CC[C@H]3[C@@H](CCC4=CC(=O)CC[C@@]43C)[C@@H]1CC[C@@H]2C(=O)CO
inactive: max response [1] -3.06% | max response [2] -2.44% | Potency [3] | Potency [4] | Potency [5] | Potency [6] | Potency [7] | Potency [8] | Potency [9] | Potency [10] | Potency [11] | Potency [12] | Potency [14] | Potency [15] | Potency [16]
active: Potency [13] 3.55 µM

CCCCC1=NC2(CCCC2)C(=O)N1Cc1ccc(-c2ccccc2-c2nn[nH]n2)cc1
inactive: outcome [17] | outcome [18] | Potency [3] | Potency [4] | Potency [5] | Potency [6] | Potency [7] | Potency [8] | Potency [9] | Potency [10] | Potency [11] | Potency [12] | Potency [13] | Potency [14] | Potency [15] | Potency [16]

CCOC(=O)n1ccn(C)c1=S
inactive: Potency [3] | Potency [4] | Potency [5] | Potency [6] | outcome [19] | Potency [7] | Potency [8] | Potency [9] | Potency [10] | Potency [11] | Potency [12] | Potency [13] | Potency [14] | Potency [15] | Potency [16]

N[C@@H](CCC(=O)N[C@@H](CS)C(=O)NCC(=O)O)C(=O)O
inactive: outcome [17] inactive [at 17.4 µM] | Potency [3] | Potency [4] | Potency [5] | Potency [6] | outcome [19] inactive [at 17.4 µM] | Potency [7] | Potency [8] | Potency [9] | Potency [10] | Potency [11] | Potency [12] | Potency [13] | Potency [14] | Potency [15] | Potency [16]

CC1(C)O[C@@H]2C[C@H]3[C@@H]4C[C@H](F)C5=CC(=O)C=C[C@]5(C)[C@H]4[C@@H](O)C[C@]3(C)[C@]2(C(=O)CO)O1
inactive: max response [2] -4.68% | Potency [3] | Potency [4] | Potency [5] | Potency [6] | Potency [7] | Potency [8] | Potency [9] | Potency [10] | Potency [11] | Potency [12] | Potency [13] | Potency [14] | Potency [15] | Potency [16]
